Screening data from PubChem BioAssay.
Compounds with a hit are over-represented: about 2.6% of the library has one in this group of screens.
Mcl-1 Bim block = human Bim-Mcl-1 interaction inhibition. inhibition, % at 10 µM. 190,000 tested, 0.1% active. Q07820. Bead-based flow cytometry, Bim peptide-Mcl-1 binding. AID 1009; in the data active = inhibition above about 40%;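 also: 0% = no compound tracer wells and 100% = peptide blocker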
Target sequence (Q07820 whole entry, looked up): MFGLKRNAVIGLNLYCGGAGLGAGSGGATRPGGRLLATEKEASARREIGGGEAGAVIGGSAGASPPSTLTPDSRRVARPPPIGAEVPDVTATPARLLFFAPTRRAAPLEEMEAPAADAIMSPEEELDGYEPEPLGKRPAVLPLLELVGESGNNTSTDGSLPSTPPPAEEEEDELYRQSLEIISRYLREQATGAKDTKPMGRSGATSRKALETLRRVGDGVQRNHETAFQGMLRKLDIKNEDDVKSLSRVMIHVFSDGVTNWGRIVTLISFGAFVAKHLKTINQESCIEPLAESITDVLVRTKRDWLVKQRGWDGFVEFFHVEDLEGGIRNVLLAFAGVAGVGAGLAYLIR
eIF4E 4G PPI = inhibitors of eIF4E and eIF4G interaction in translation initiation; 220,000 tested, 0.37% active; P63073+Q04637; inhibition, % at 21.7 µM; TR-FRET eIF4E-eIF4GI(517-606) binding, 2 h; AID 782;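 active = inhibition above about 30%, limit read from the data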;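 also: 0% = full FRET control wells and 100% = background wells lacking eIF4GI fragment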
Mcl1-Bid inh = disrupts binding of human Mcl-1 to Bid peptide | Q07820 | TR-FRET Mcl-1/Bid-Dy647 peptide binding, 1536-well | inhibition, % at 21.7 µM | 220,000 tested, 0.97% active;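 active = compounds that cut the binding signal by more than half at the single screening dose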;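 also: His-tagged Mcl-1 with europium anti-His antibody binding Bid BH3 peptide; 0% = Mcl-1 plus peptide wells and 100% = peptide-only wells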
14-3-3 Bad PPI = disrupts binding of bovine 14-3-3 zeta to phospho-Bad peptide | P63103 | TR-FRET 14-3-3zeta/Dy647-pBad peptide displacement, 1 h | inhibition, % at 21.7 µM | 220,000 tested, 0.71% active | AID 781;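 active = inhibition above about 70%, limit read from the data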;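 also: 0% = full 14-3-3 plus peptide FRET controls and 100% = background without 14-3-3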
Target sequence (P63103 whole entry, looked up): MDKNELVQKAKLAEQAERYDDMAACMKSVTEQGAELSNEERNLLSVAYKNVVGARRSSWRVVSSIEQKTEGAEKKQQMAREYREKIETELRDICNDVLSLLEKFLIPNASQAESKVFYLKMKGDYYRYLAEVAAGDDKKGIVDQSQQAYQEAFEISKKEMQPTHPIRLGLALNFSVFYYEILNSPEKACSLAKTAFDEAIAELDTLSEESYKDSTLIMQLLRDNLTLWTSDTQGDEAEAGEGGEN
Mcl1 Noxa PPI = Mcl-1/Noxa interaction inhibition; 220,000 tested, 1.5% active; AID 1022; inhibition, % at 21.7 µM; TR-FRET Mcl-1/Noxa peptide binding, 2 h;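 active = compounds that cut the protein-peptide binding signal by more than 50% relative to plate controls in a single-dose test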;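 also: His-tagged Mcl-1 with rhodamine Noxa BH3 peptide and terbium anti-His antibody; 0% = Mcl-1 plus Noxa peptide wells and 100% = peptide-only wells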
MCL1-BIM inh = inhibitors of human MCL1 binding to BIM-BH3 peptide; AID 2057; 320,000 tested, 0.68% active; GST-MCL1 / FITC-Bim-BH3 fluorescence polarization; inhibition, % at 10.9 µM; Q07820;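 active = inhibition above the mean inhibition of all tested compounds plus 3 SD, set per campaign, cut at about 40% in these data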;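 also: 0% = DMSO wells and 100% = unlabeled Bim-BH3 peptide control; higher means more loss of mP so more displacement of Bim peptide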
* = called active by the depositor; x = not tested or not shown; [ ] = another dose, or the depositor's remark.

SMILES	Mcl-1 Bim block	eIF4E 4G PPI	Mcl1-Bid inh	14-3-3 Bad PPI	Mcl1 Noxa PPI	MCL1-BIM inh
CC1CCc2c(sc3ncn(CC(=O)N=Nc4c(O)[nH]c5ccccc45)c(=O)c23)C1 (configuration not stated)	x	-13	68*	39	20	7
O=C(NC(O)C(=O)c1ccc(F)cc1)c1ccc(F)cc1 (configuration not stated)	x	x	x	x	x	-1
CNS(=O)(=O)c1cccc(C(=O)OCc2cc(=O)oc3c(C)c(O)ccc23)c1	x	x	x	x	x	0
Cc1ccc2c(c1)N(C(=O)CCC(=O)N1CCC(C(N)=O)CC1)CC(C)O2 (configuration not stated)	x	x	x	x	x	-1
COc1cc(-c2nc3cccc(C)n3c2NCC2CCCO2)ccc1O (configuration not stated)	0	2	-59	-4	10	0
CCNC(=O)COC(=O)c1sccc1C	0	1	-20	-6	-1	4
CCOC(=O)c1c(C)oc2c1c1c(c3ccccc32)OCN(CCCC(=O)O)C1	x	-2	-21	-9	53*	3
Cc1ccsc1C(=O)Nc1n[nH]c(C(F)(F)F)n1	x	4	-5	-4	-6	-2
O=C(c1ccc(F)cc1)N1CCC(C(=O)N2CCN(S(=O)(=O)c3cccc(Cl)c3)CC2)CC1	x	x	x	x	x	2
Cc1cc2sc3ccccc3c(=O)c2c(C)c1O	0	3	4	-16	42	10
Cc1cc(/C=N/NC(=O)c2cccs2)c(C)n1-c1ccccc1	-136	-15	87*	-11	8	-2
COc1ccc(-c2nnc(SCc3ccc(C(=O)O)cc3)n2C)cc1OC	x	x	x	x	x	3
Cc1ccccc1-n1nnnc1SCC(=O)NNC(=O)c1ccc(NC(=O)CC#N)cc1	x	x	x	x	x	8
O=C(O)c1cccc(NC(=S)N/N=C/c2ccccc2OCc2ccc(Br)cc2)c1	-4	4	-37	5	52*	25
CN(CCOC(=O)C1c2ccccc2Oc2ccccc21)C(C)(C)C	0	-6	97*	32	12	0
Fc1ccc(-c2c[nH]c(=S)n2Cc2ccccc2)cc1	0	5	-77	-5	12	-25
CCOC(=O)Cc1csc(-n2sc3ccccc3c2=O)n1	-5	-2	-43	-6	68*	6
COc1ccc2c(c1)CC/C(=C\Nc1ccc3c(c1)OCO3)C2=O	-4	-2	-9	-9	73*	-27
Cc1cccc(OCC(=O)O/N=C(\N)Cc2ccc([N+](=O)[O-])cc2)c1	2	0	-33	-6	-2	-2
COc1cc(/C=C2/NC(=O)N(c3cccc(Cl)c3)C2=O)ccc1O	10	15	-1	50	59*	11
COc1cc(/C=C2\SC(=O)N(c3cccc(Cl)c3)C2=O)cc([N+](=O)[O-])c1O	3	61*	73*	92*	66*	x
O=C(C1CCCN(Cc2ccccc2F)C1)N1CCCCC1 (configuration not stated)	x	x	x	x	x	-3
COc1cc(OC)cc(C(=O)Nc2ccccc2C(=O)NC2CC2)c1	x	x	x	x	x	-8
CCOc1ccc(NC(=O)c2ccc(NS(=O)(=O)c3cccs3)cc2)cc1	x	x	x	x	x	4
CCOC(=O)N1CCN(C(=O)CSc2nc3c([nH]c4ccccc43)c(=O)n2CC)CC1	x	x	x	x	x	8
SMILES	Mcl-1 Bim block	eIF4E 4G PPI	Mcl1-Bid inh	14-3-3 Bad PPI	Mcl1 Noxa PPI	MCL1-BIM inh
Cc1cc(C)c(C#N)c(Nc2cccc(C)c2C)n1	x	x	x	x	x	-12
Cc1cccc(NC(=S)NC(=O)CCc2ccccc2)c1	-3	-2	-10	77*	14	21
COc1ccc(/C=C/C(=O)NC(=S)Nc2cc3oc4ccccc4c3cc2OC)cc1	-3	0	32	-4	13	8
O=C(CSc1nnc(Nc2ccccc2)s1)NCc1ccco1	0	2	-37	-2	2	6
COc1ccc(C2=CC(c3ccc(Cl)cc3)n3cnnc3N2)cc1OC (configuration not stated)	-6	x	-103	x	15	62*
Nc1nc(SCn2nnc3ccccc3c2=O)n[nH]1	-1	-1	-24	1	10	8
COc1ccc(OC(=O)CCN2C(=O)C3C4C=CC(C4)C3C2=O)cc1 (configuration not stated)	-4	-1	-45	-2	5	9
N#Cc1ccc(CC(C(=O)O)N2Cc3ccccc3C2=O)cc1 (configuration not stated)	x	x	x	x	x	2
COc1ccc(C(C(=O)NC2CCCCC2)N(Cc2cccnc2)C(=O)c2snc(C(N)=O)c2N)cc1 (configuration not stated)	x	x	x	x	x	-5
O=c1nc(Nc2ccccc2)sc2ccc([N+](=O)[O-])cc12	-11	11	2	45	54*	5
Oc1cc2ccccc2cc1-c1n[nH]c(=S)o1	10	3	57*	40	50	1
C/C(=N/NC(=O)c1cccc(N2CCCC2=O)c1)c1ccncc1	0	-2	-16	-6	13	-1
COc1cc(NCCCCCCCN)c2ncccc2c1	22	1	-23	10	32	1
O=c1c(C(c2ccc(O)cc2)c2c(O)nc3n(c2=O)CCCS3)c(O)nc2n1CCCS2	3	9	-88	28	52*	3
O=C(CSc1nnc(-c2ccccc2)n1C1CCCCC1)Nc1ccc(S(=O)(=O)Nc2ccccn2)cc1	-1	53*	-1	11	-7	-2
CC1(C)CC(=O)C2=C(C1)OC(N)=C(C#N)C2c1cccc(OC(=O)c2ccco2)c1 (configuration not stated)	-5	-2	97*	3	-6	7
O=S(=O)(Nc1ccccc1)c1ccc2c(c1)CCO2	x	1	2	1	4	12
O=C(CN1CCCCCC1)Nc1ccc(F)c(F)c1	-5	3	47	72*	26	5
O=C(O)CSc1cc(C(=O)c2cc(F)ccc2O)cn2c(=O)c3c(-c4ccccc4)csc3nc12	x	22	3	17	104*	8
COc1ccc(-c2ccc(C(=O)O)o2)c([N+](=O)[O-])c1	-2	0	-9	0	18	4
C=CCn1c(N2CCCCCC2)nc2c1c(=O)n(C)c(=O)n2C	0	1	41	-1	98*	6
CCC(=O)OC1(C)C(=O)C=C2C=C(c3ccsc3)OC=C2C1=O (configuration not stated)	x	12	4	2	68*	36
Cc1ccnc(NC(=O)c2cccs2)c1	-3	-1	31	86*	17	6
COc1ccc(-c2nc(-c3cccc(C)c3)nc(Cl)c2C#N)cc1	0	3	10	7	-41	x
